We go through 45 sequences from publication PMC7819943, “Rice protein-binding microarrays: a tool to detect cis-acting elements near promoter regions in rice”.

Over roughly 39,000 sequences, “fluorescence intensity (a.u.)” has its median near 4,300; the highest 2% begin near 39,000. For the sample, the highest values were picked, then their nearest neighbours and some sequences at random.

For this experiment, the target named is T1, OsSMF1 (Oryza sativa, UniProt Q6ZLB0 1-436).
T1 sequence: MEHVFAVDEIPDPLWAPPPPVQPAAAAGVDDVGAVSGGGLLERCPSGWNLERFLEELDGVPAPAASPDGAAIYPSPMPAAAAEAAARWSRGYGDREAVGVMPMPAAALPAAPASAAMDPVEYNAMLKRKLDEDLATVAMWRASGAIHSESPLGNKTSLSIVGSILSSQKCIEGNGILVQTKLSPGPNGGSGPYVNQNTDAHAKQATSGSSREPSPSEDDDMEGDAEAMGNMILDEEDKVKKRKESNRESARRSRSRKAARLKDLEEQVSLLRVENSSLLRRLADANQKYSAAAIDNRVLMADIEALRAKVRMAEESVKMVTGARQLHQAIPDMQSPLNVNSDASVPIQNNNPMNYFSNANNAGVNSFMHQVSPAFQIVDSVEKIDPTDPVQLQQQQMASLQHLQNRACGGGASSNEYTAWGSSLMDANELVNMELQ
Put plainly: protein-binding microarray (RPBM); PBS, 2% BSA, 51.3 ng/ul salmon testes DNA, 50 uM zinc acetate, 200 nM TF, 25 C, 1 h; high values mean tight binding. The conditions noted are these: protein: recombinant; tags: N-terminal polyhistidine and DsRed monomer fusion (pET32a); chain copies: 2; label: CyDye5-dUTP incorporated in the synthesized complementary strand; 3' TTTTT single-stranded linker to array surface; dsDNA, one strand shown. The procedure, abridged:
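Using Ni–NTA, transcription factors fused N-terminally to polyhistidine and DsRed were purified after expression in E. coli BL21-CodonPlus. These were incubated at 200 nM with a blocked, double-stranded custom Agilent array for 1 h at 25 °C in a buffer containing 50 µM zinc acetate, and the array was washed. The binding signal is per-feature fluorescence intensity (arbitrary units) on an Axon 4000B scanner.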
As for “CTCCTCTTCCCTTCCCTTCTCTCTTTTCTTTTCTCTCACACGGAGTCACCTAGTGCAG”, the binding signal is 28600 fluorescence intensity (a.u.).

“TCACCAGCGTCCGGTCAGCCATGGCGCTGAGTGGCCTCTTCGGAGTCACCTAGTGCAG”: the binding signal is 21000 fluorescence intensity (a.u.).

As for “GTTCCATTGGTTTGTAATAATGAAGCCTGCCTAGTGCTTTCGGAGTCACCTAGTGCAG”, the binding signal is 32100 fluorescence intensity (a.u.). On to “GACGGCGCGGTCGACCCACCGTCTGCCACGTCAGCTTGCCCGGAGTCACCTAGTGCAG”, for which the binding signal is 50100 fluorescence intensity (a.u.). For “TTGTGTGCATTTCGGCATTTGGCTACAAGATTCTTGCAGTCGGAGTCACCTAGTGCAG”, the binding signal is 39600 fluorescence intensity (a.u.). Turning to “GGTCCACCCGAATCGGAGTCAGCCAGCCAAGCCACCTAATCGGAGTCACCTAGTGCAG”, the binding signal was 4780 fluorescence intensity (a.u.).

Turning to “TTGGCGGTGATCGAGGTTAGACATCTCACCGTCAATCTTGCGGAGTCACCTAGTGCAG”, the binding signal was 3180 fluorescence intensity (a.u.).

Turning to “ATAAAGTAACACATACACAAAGCCACATCATCAATATTTTCGGAGTCACCTAGTGCAG”, the binding signal was 8990 fluorescence intensity (a.u.). On to “TTAAATTTGAAACAGTTTGACTTTGACCAGTCAAAGTCTTCGGAGTCACCTAGTGCAG”, for which the binding signal is 8060 fluorescence intensity (a.u.). With “CTGGGCAAAATCTCTCCCATACATACACTACAGCGGCGAACGGAGTCACCTAGTGCAG”, the binding signal is 3290 fluorescence intensity (a.u.). As for “GGGCGTTGCGGCCGTCACACGTGGTATGGGAGGGCGCCGCCGGAGTCACCTAGTGCAG”, the binding signal is 5820 fluorescence intensity (a.u.). Under “TAGTAGTACTATGTAACCGGTACAGTCACCAAAACAGGGTCGGAGTCACCTAGTGCAG” stands 5260 fluorescence intensity (a.u.).

Take “CAGTTGACAAATGACAACCGGCACGTTTGCAACATGCAAGCGGAGTCACCTAGTGCAG”: the binding signal is 3220 fluorescence intensity (a.u.). The figure for “TTTGCCTACTCATCACCACATGTATAAAGTGTAAACTTTACGGAGTCACCTAGTGCAG” is 5240 fluorescence intensity (a.u.); for “CAGTTCTTAAACTTGTAAAGTTGTGTCATATACCACATTACGGAGTCACCTAGTGCAG” it is 39600 fluorescence intensity (a.u.); for “GTTTATACCTATAAAGTTTCTATATTAAAAGTTTACGTGTCGGAGTCACCTAGTGCAG” it is 3490 fluorescence intensity (a.u.).

For the sequence “CCAAAATTAGCTTCGGTCGGTACAAACACCAGAATTCAGCCGGAGTCACCTAGTGCAG”, the binding signal was 3220 fluorescence intensity (a.u.). Turning to “GTCTCCGATGCCCCGATGCCGCCGCGTCGCTGGCCTGATTCGGAGTCACCTAGTGCAG”, the binding signal is 3390 fluorescence intensity (a.u.). For “CACCGCCCCATCGATCTCCGCCCGGCCGCCACCAATCTCGCGGAGTCACCTAGTGCAG”, the binding signal is 3310 fluorescence intensity (a.u.). Under “CGGAATGTCTCCGCGGAAGATGCCCAAGGAATCGCCTGGCCGGAGTCACCTAGTGCAG” stands 39500 fluorescence intensity (a.u.).

As for “ATTAATAGCAGTGACGTCTTGCACATACTGTATGAGTCATCGGAGTCACCTAGTGCAG”, the binding signal is 11000 fluorescence intensity (a.u.). Consider “TTATCTCCTCATCCATTTTCATCCTCGTCTACATTCACTGCGGAGTCACCTAGTGCAG”, for which the binding signal is 24600 fluorescence intensity (a.u.). “AATGTAATAAATTGTAGATGTCATTGCTATGCATGCATGACGGAGTCACCTAGTGCAG”: the binding signal was 3920 fluorescence intensity (a.u.).

For the sequence “TCTTTGGTGATGGATAATAACCCGATATAAACAATATAGACGGAGTCACCTAGTGCAG”, the binding signal is 65000 fluorescence intensity (a.u.). Under “ATTGGACGATAAAATATTGGACGGTGATTCACCTTTTAGACGGAGTCACCTAGTGCAG” stands 3170 fluorescence intensity (a.u.); under “GAACATATCACATGCTCATATCAAAATTTATAATATTAAACGGAGTCACCTAGTGCAG”, 35200 fluorescence intensity (a.u.); under “ATAATATAAAACGGATGGATCACATGCTATGAACCTATGACGGAGTCACCTAGTGCAG”, 51200 fluorescence intensity (a.u.).

Consider “CATGGATAGGATAATCGTAACAATTATCTAGACAGTGATGCGGAGTCACCTAGTGCAG”, for which the binding signal was 3140 fluorescence intensity (a.u.).

“ATTATGAGCCATGATTCTCTCATCATGCAATGTCCCAGCACGGAGTCACCTAGTGCAG”: the binding signal is 22100 fluorescence intensity (a.u.).

In the case of “TATATATGCACCGAGACACATATGAATCATCACACGTCTTCGGAGTCACCTAGTGCAG”, the binding signal is 3550 fluorescence intensity (a.u.). In the case of “CGCCGCCTCACCAGCGCCACCTCCACCTCCACCTACGTCTCGGAGTCACCTAGTGCAG”, the binding signal is 3270 fluorescence intensity (a.u.). “TTGCAGCAGAATACTTACCACGACAGAATTTGAGGATCTACGGAGTCACCTAGTGCAG”: the binding signal was 29500 fluorescence intensity (a.u.). The figure for “CCAGCATCTGACACATCCTTTCCTAGCTGATCGACTCCATCGGAGTCACCTAGTGCAG” is 3420 fluorescence intensity (a.u.).

In the case of “AGATCGACCAATGATACACACACAGCATATGAATCCTTTCCGGAGTCACCTAGTGCAG”, the binding signal is 41400 fluorescence intensity (a.u.). Under “GCATAAATGATGTGTTTCTGAATCCAATTACACACATGATCGGAGTCACCTAGTGCAG” stands 5020 fluorescence intensity (a.u.). The figure for “AATACCGACGTGTCTAGACCTCAGCGACACACTGGAGCGTCGGAGTCACCTAGTGCAG” is 5000 fluorescence intensity (a.u.). As to “GTGTTCGACGAAATGCCAACAAGGAACGTGGTGGCGTGGACGGAGTCACCTAGTGCAG”, the binding signal is 3500 fluorescence intensity (a.u.). As for “TCCCCTTCTTCACCGATGCGGCGATGCGCGCGCCTTCTTCCGGAGTCACCTAGTGCAG”, the binding signal was 27500 fluorescence intensity (a.u.). The figure for “GAACGATGACGGCGCGATGGCCGCCGCCGTGGCGCGGACGCGGAGTCACCTAGTGCAG” is 3210 fluorescence intensity (a.u.); for “CGCGCGCGCCGCCGCCGGTCGGTAACGACGGCGACGATGACGGAGTCACCTAGTGCAG” it is 65500 fluorescence intensity (a.u.). The figure for “CCCACGGCGCAACGATGACGATGACGATGCCCTTCCGGCGCGGAGTCACCTAGTGCAG” is 46900 fluorescence intensity (a.u.); for “ACGGACGGGCGTCGGCGCGGGCGATGACGGACTGACGACGCGGAGTCACCTAGTGCAG” it is 3490 fluorescence intensity (a.u.). Under “GCGCCGCCGGCGCCGCGGCGCGGCCGATGACCACGCCGGACGGAGTCACCTAGTGCAG” stands 3490 fluorescence intensity (a.u.). Take “CAAGGCGGCCCAACCATCTTCGAAATGCGGCCCATGACGACGGAGTCACCTAGTGCAG”: the binding signal was 39100 fluorescence intensity (a.u.). On to “TATCATACAAATGACGACACCACACAAACGGCGGCCCAAGCGGAGTCACCTAGTGCAG”, for which the binding signal was 4320 fluorescence intensity (a.u.).
